From PubChem
Sampled rows, rich in hits. Any-hit rate of the full collection: about 11%.
G9a inh – inhibitors of human histone lysine methyltransferase G9a; Q96KQ7; G9a H3K9 monomethylation, AlphaScreen, 2 h; Potency, µM (doses to about 102 µM), for inactives: at the top dose activity, negative = inhibition, most hits filed as inhibitors; 8.8% of 350,000 active; AID 504332; also: % is scaled to controls: 0 for no effect and ±100 for the full control effect; nearly all actives have a fitted effect of over 75% in size
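AlphaScreen read-out: biotin-H3K9 peptide (500 nM) methylation by 20 nM enzyme with 20 uM SAM, 2 h at room temperature after 15 min compound preincubation; anti-monomethyl H3K9 antibody plus donor/acceptor beads, 10 min dark.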
JMJD2A Tudor inh – JMJD2A Tudor domain (human) inhibition | AlphaScreen JMJD2A-Tudor / H3K4me3 peptide binding | AID 504339 | 4.4% of 390,000 active | O75164 | Potency, µM (series often up to 114 µM), inactives show at the highest dose activity change, negative = inhibition, actives largely listed as inhibitors; also: % is scaled to controls: 0 for no effect and ±100 for the full control effect; nearly all actives have a fitted effect of over 50% in size
BAZ2B block – inhibitors of human BAZ2B bromodomain; 4.4% of 360,000 active; AlphaScreen BAZ2B-H3K14Ac peptide displacement; Potency, µM (highest dose often 114 µM), for the others: at the highest dose activity change, negative = inhibition, most hits filed as inhibitors; Q9UIF8; also: % is scaled to controls: 0 for no effect and ±100 for the full control effect; nearly all actives have a fitted effect of over 60% in size
Target sequence (Q9UIF8 whole entry, looked up): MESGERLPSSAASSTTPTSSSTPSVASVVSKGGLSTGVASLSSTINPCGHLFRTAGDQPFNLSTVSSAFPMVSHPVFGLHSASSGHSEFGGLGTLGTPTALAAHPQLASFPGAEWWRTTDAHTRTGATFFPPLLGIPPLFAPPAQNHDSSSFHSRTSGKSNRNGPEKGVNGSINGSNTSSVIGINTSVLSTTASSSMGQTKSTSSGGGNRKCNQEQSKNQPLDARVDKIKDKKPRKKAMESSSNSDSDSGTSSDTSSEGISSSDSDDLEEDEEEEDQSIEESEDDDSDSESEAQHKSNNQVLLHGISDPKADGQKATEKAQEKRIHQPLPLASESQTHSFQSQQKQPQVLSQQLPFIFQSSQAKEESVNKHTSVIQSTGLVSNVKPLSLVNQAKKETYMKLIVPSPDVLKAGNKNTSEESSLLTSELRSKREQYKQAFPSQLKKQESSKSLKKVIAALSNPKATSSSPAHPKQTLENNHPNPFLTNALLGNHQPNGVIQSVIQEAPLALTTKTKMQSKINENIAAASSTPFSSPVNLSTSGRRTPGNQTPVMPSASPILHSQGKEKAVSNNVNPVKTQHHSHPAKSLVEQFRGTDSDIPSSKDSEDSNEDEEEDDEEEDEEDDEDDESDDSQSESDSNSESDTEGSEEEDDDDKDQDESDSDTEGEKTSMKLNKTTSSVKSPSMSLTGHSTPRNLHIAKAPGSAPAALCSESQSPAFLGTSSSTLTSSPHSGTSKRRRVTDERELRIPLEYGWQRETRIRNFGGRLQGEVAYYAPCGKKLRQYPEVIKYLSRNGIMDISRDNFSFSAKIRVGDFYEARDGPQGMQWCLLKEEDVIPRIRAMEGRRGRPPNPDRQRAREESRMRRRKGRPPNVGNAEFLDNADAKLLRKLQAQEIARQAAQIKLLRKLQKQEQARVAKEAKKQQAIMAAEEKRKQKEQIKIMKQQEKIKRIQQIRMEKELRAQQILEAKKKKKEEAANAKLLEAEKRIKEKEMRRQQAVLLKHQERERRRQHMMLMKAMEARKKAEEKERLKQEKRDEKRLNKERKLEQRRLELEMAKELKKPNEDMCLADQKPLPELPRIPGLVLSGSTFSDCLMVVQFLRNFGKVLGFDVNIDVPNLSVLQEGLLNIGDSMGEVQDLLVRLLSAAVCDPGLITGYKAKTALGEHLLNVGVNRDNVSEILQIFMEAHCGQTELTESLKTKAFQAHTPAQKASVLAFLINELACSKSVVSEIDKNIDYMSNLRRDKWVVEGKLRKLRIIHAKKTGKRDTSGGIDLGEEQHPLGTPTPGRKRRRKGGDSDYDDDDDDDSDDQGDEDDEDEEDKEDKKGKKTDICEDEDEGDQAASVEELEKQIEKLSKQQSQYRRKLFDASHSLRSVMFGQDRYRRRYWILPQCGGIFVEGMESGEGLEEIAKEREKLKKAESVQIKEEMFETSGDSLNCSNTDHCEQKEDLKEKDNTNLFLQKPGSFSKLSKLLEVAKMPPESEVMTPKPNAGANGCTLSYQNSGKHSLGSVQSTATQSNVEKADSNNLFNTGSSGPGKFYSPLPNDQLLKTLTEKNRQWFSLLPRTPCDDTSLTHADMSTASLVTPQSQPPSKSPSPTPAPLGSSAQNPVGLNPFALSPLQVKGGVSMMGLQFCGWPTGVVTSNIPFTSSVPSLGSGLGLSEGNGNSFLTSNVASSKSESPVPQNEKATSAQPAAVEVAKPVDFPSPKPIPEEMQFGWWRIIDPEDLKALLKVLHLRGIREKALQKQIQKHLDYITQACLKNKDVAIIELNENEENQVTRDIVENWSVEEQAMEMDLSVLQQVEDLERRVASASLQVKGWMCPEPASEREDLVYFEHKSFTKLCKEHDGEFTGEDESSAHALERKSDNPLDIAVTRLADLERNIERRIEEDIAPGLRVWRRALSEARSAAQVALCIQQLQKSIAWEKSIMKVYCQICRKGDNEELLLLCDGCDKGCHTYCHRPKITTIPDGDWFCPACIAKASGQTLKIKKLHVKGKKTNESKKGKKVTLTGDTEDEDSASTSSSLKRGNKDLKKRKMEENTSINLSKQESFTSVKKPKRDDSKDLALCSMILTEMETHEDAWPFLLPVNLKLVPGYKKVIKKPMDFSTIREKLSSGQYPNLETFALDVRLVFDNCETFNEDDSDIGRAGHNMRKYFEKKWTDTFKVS
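AlphaScreen displacement: compounds (up to 110uM) incubated 30 min at room temperature with a preformed 50 nM BAZ2B/50 nM biotinylated H3K14Ac peptide complex in PBS pH 7.4 with Tween-20. Donor and acceptor beads at 10 ug/mL final added, 20 min light-protected before reading.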
PLK1 PBD block – blocks phosphopeptide binding to human PLK1 polo-box domain; Plk1 PBD binding of FITC phosphopeptide, fluorescence polarization; Potency, µM, for inactives: max response, negative = inhibition, hits mostly inhibitors; 2.8% of 360,000 active; also: series mostly up to about 57 µM; % is scaled to controls: 0 for no effect and ±100 for the full control effect; nearly all actives have a fitted effect of over 65% in size
HP1b binding inh – blocks HP1-beta chromodomain binding to methylated histone tails. AlphaScreen HP1-beta / biotin-H3K9me3 peptide binding. Potency, µM (highest dose often 114 µM), without a hit: at the highest dose activity change, negative = inhibition, actives largely listed as inhibitors. 0.56% of 390,000 active. AID 540317; also: nearly all actives have a fitted effect of over 70% in size
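Compound inhibition of the preformed complex between 50 nM HP1-beta and 50 nM biotinylated H3K9me3 peptide was read by AlphaScreen. Buffer was PBS pH 7.4 with 0.01% Tween-20. Incubations ran 30 min at room temperature, with 10 ug/mL donor/acceptor beads.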
VDR inh – vitamin D3 receptor (human) inhibition. P11473. VDR-SRC2-3 peptide fluorescence polarization, 2 h. Potency, µM, for the others: max response, negative = inhibition, hits mostly inhibitors. 0.93% of 400,000 active; also: % is scaled to controls: 0 for no effect and ±100 for the full control effect
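FP read-out; VDR + SRC2-3 coactivator peptide; 23 nl compound by pintool; 2 h RT incubation; reagents held at 4 deg C, protected from light.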
The depositor's hits bear a star; ? = inconclusive; . = no result shown; ! = not active in a repeat; [ ] = dose if it differs, or a comment. Calls follow the shape of the dose curve; as a rule, active = well fitted curve in the direction sought with a large enough effect; inconclusive = small, poorly fitted or top-dose-only effect, or another doubt; inactive = no such curve, though single readings can be large; an effect the other way counts as inactive or inconclusive. Potency is read from the fitted curve at half-maximal effect.

SMILES | G9a inh | JMJD2A Tudor inh | BAZ2B block | PLK1 PBD block | HP1b binding inh | VDR inh
O=c1[nH][nH]c2cc(=O)n(-c3ccc(Cl)cc3)nc12 | 40µM* | ? | 50µM* | -21% | -13% | 0%
O=C(CCNS(=O)(=O)c1cccc(Cl)c1)OCC(=O)N1CCN(C(=O)c2ccco2)CC1 | 2%[2.33 µM] | ? | -9% | -13% | 6% | -6%
Cc1ccc2c(COC(=O)c3n[nH]c4ccccc34)cc(=O)oc2c1 | ? | -9% | -4% | 3% | 14% | -5%
O=C(N/N=C/c1ccco1)C1CC1(c1ccccc1)c1ccccc1 (stereo unspecified) | 40µM* | -21% | ? | -10% | 8% | -5%
N#CCCN(NC1=NS(=O)(=O)c2ccccc21)C(=O)c1ccccc1Br | -3%[2.33 µM] | 35µM* | -1% | -10% | 59% | 1%
N#Cc1c(F)cccc1N1CCN(Cc2ccc3c(c2)OCO3)CC1 | 16% | -34% | -12% | -17% | 1% | -1%
Cc1ccoc1C(=O)NCc1occc1C(=O)O | 45µM* | ? | ? | -16% | -3% | -16%
Cc1cccc(C(=O)OCC(=O)c2ccc(CC(=O)N3CCOCC3)s2)c1C | 2%[2.33 µM] | ? | 50µM* | -11% | -12% | 1%
CCOc1cc(C(=S)N2CCOCC2)ccc1OS(=O)(=O)c1ccccc1[N+](=O)[O-] | 10µM* | -32% | ? | -9% | 8% | 2%
CC(OC(=O)c1cccs1)C(=O)Nc1nc(-c2ccccc2)cs1 (stereo unspecified) | 79µM* | 5% | 3% | 3% | 25% | -4%
O=C(Cn1cc(C(F)(F)F)ccc1=O)Nc1ccc(N2CCOCC2)cc1 | 6% | 5% | -10% | 0% | 17% | -2%
CN1C(=O)/C(=C/c2ccc(OCc3ccc(C(=O)O)cc3)c(Cl)c2)NC1=S | ? | -33% | ? | -21% | 27% | -23%
COc1cc2c(O)c3c(c(-c4ccc5c(c4)OCO5)c2cc1OC)C(=O)OC3 | . | -20% | -7% | -16% | 13% | 12%
S=c1[nH]nc(CCc2ccccc2)n1-c1ccc(Cl)cc1 | ? | ? | -27% | ? | -19% | -13%
COc1ccccc1N1CCN(C(=O)c2ccccc2N(C)S(=O)(=O)c2ccc(C)cc2)CC1 | ? | -21% | -35% | -1% | 3% | -5%
O=C(CSc1ccc(-c2cccs2)nn1)Nc1ccccc1 | 8% | -7% | -12% | -8% | 33% | -10%
O=C(C/C=N/OCc1c(Cl)cccc1Cl)c1ccc(Cl)cc1 | 97%[59 µM] | 2%[57.1 µM] | 72% | -7% | 158% | 8%
Cc1ccc(S(=O)(=O)N(C)C)cc1NC(=O)COC(=O)C1CCCC1 | -18% | 20µM* | -3% | 2% | 20% | -4%
CC1=CS(=O)(=O)CC1Sc1ncn[nH]1 (stereo unspecified) | ? | ? | -10% | -7% | 11% | 5%
CCN(CC)C(=O)C1=C(C)N(CCCN2CCCC2=O)C(=O)C(CC(=O)NC2CCCCC2)C1 (stereo unspecified) | . | . | . | 2% | . | .
CCN(CC)S(=O)(=O)c1ccc(NN)nc1 | -2% | 20µM* | . | 24µM* | -4% | ?
Oc1c(Cl)cc(Cl)cc1CNc1nccs1 | 79µM* | -13% | 0% | 1% | 16% | 3%
CC(C)c1ccc(C2Sc3ccccc3NC3=C2C(=O)c2ccccc23)cc1 (stereo unspecified) | ? | 11µM* | 8.9µM* | . | ? | -9%
c1ccc2c(c1)nc(Nc1ccc(N3CCCCC3)cc1)c1nncn12 | 16µM* | 45µM* | 28µM* | -5% | ? | -17%
C=CCNCCCCOc1cccc(Br)c1 | . | 0.71µM* | 32µM* | -15% | ? | -6%
SMILES | G9a inh | JMJD2A Tudor inh | BAZ2B block | PLK1 PBD block | HP1b binding inh | VDR inh
CC(NCc1ccc(S(N)(=O)=O)cc1)C(=O)N1CCc2ccccc21 (stereo unspecified) | 4% | -14% | -18% | -7% | 28% | -2%
Cc1cccc(C(=O)Nc2scc(-c3ccc(Br)cc3)c2C(=O)O)c1 | . | ? | . | 30µM* | 1% | -5%
c1ccc(-c2n[nH]c(-c3ccccn3)n2)cc1 | ? | ? | 8.9µM* | 1% | 37% | 0%
O=C(NCc1cccnc1)C1CCN(Cc2cc3ccccc3n2Cc2ccccc2)CC1 | -5%[59 µM] | ? | ? | . | 13% | 11%
COc1ccc(C(=O)N2CCCC(c3cc(C(=O)NCc4ccc(F)cc4)no3)C2)cc1 (stereo unspecified) | . | . | . | 1% | . | .
Cc1cc(OCCN2CCOCC2)ccc1Cl | 10µM* | -100% | ? | -10% | ? | -29%
O=[N+]([O-])c1cc2c(cc1CN1CCN(CCOCCO)CC1)OCO2 | 79µM* | ? | ? | -15% | 29% | ?
COC(=O)c1c(NC(=S)Nc2ccc(F)cc2[N+](=O)[O-])sc2c1CCCCC2 | 35µM* | ? | ? | ? | -31% | -3%
COc1ccc(CN(C(=O)c2ccc(OCC(C)C)cc2)C2CCS(=O)(=O)C2)cc1 (stereo unspecified) | -26%[59 µM] | -26% | ? | . | 2% | 14%
COc1ccc(S(=O)(=O)Nc2ccc(N3CCOCC3)cc2)cc1Br | 10µM* | ? | ? | -11% | -17% | -5%
CCOc1ccc(S(=O)(=O)N/N=C(\C)Cc2ccc(OC)cc2)cc1 | 40µM* | -15% | ? | -4% | 17% | -4%
Cc1ccc(Cn2c(C3CCCN3c3nc(-c4ccc(F)cc4)cs3)nc3cc(Cl)c(Cl)cc32)cc1 (stereo unspecified) | . | -28% | . | -4% | -5% | -6%
CC(C)(C)[C@H]1COC(=O)CCC/C=C/C[C@H](CC(=O)NCCO)C(=O)N1 | . | -20% | . | -9% | 14% | 2%
Cc1nc(SCC(=O)N(C)Cc2ccco2)c2c(C)c(C)sc2n1 | 50µM* | -28%[57.1 µM] | -26% | ? | 24% | -14%
CCOc1ccc(NC(=O)C(=O)NCCN2CCN(S(=O)(=O)c3ccc(C)cc3)CC2)cc1 | 0% | -20% | 5% | -5% | 1% | -22%
CC1=NOC(=O)/C1=C/c1ccc(N(C)C)cc1 | ? | -34% | -36% | ? | 14% | -12%
CCN1/C(=C\C=C(C(C)=O)C(C)=O)Sc2ccccc21 | 50µM* | -30% | ? | 107% | -5% | 3%
